Source: PubChem (National Center for Advancing Translational Sciences (NCATS))
Sampled rows, rich in hits. Any-hit rate of the full collection: about 9.3%.
ELG1 genotoxic: induces genotoxicity in HEK293T cells with luciferase-tagged ELG1; HEK293T ELG1-luciferase reporter, luminescence, 16 h; Potency, µM (titrated, usually from 46 µM), without a hit: top-dose activity change, positive = activation, most hits filed as activators; 330,000 tested, 1.3% active; AID 504466; note: % of control where 0% means no effect; nearly all actives have a fitted effect of over 60% in size
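Step 1: seed 2,000 HEK293T ELG1-luciferase cells per well. Step 2: add compound or DMSO, incubate 16 hr at 37 °C. Step 3: ONE-Glo, 30 min at room temperature, read luminescence.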
NPC1 promoter act: NPC1 promoter activation. Huh7 NPC1 promoter luciferase reporter, 24 h. Potency, µM (top dose mostly 9.22 µM), inactives show top-dose activation, hits mostly activators. 320,000 tested, 2.4% active; note: % of control where 0% means no effect; nearly all actives have a fitted effect of over 60% in size
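Luminescence read-out of NPC1 promoter-driven luciferase in stably transfected Huh7 cells; compounds delivered in DMSO and left 24 h at 37C, 5% CO2, qHTS titration format.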
FLuc counter: inhibits or activates purified firefly luciferase, miR-21 counter-screen | purified FLuc, Km substrates, luminescence inhibition | Potency, µM (doses to about 57.5 µM), without a hit: top-dose activity change, negative = inhibition, most hits filed as inhibitors | 360,000 tested, 6.9% active | AID 588342;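 note: plate controls were vehicle for no effect and reference inhibitor for full effect; nearly all actives have a fitted effect of over 55% in size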
Target sequence (P08659 whole entry, looked up): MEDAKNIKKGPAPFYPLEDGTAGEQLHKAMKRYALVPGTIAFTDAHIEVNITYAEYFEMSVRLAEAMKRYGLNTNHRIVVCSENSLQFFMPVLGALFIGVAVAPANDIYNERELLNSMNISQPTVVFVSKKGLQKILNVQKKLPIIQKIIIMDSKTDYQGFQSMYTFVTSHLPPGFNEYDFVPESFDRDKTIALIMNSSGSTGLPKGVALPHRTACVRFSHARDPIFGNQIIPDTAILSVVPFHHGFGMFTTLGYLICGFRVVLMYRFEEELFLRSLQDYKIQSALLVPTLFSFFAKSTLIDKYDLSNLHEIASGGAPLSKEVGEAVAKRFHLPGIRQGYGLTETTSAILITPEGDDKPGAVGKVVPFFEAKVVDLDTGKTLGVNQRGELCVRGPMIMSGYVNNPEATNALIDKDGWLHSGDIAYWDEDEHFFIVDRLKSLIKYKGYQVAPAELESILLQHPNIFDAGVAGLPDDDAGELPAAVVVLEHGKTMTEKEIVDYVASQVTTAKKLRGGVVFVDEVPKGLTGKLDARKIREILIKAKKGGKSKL
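Biochemical qHTS of compounds, final roughly 60 µM downward over six points, against 10 nM purified firefly luciferase using Km concentrations of substrates (10 uM D-luciferin, 10 uM ATP) in Tris acetate pH 7.5 buffer; luminescence output.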
ELG1 DNA repair: inhibitors of ELG1-dependent DNA repair in HEK293T cells; HEK293T ELG1-luciferase reporter, luminescence, 16 h; DNA damage induced by 5-fluorouridine; Potency, µM (highest dose often 46.1 µM), without a hit: top-dose activity change, negative = inhibition, hits mostly inhibitors; 330,000 tested, 2.3% active; note: % is set by controls: 0 for no effect and ±100 for the full control effect; nearly all actives have a fitted effect of over 55% in size
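Quantitative HTS, concentration-response format. 2,000 cells/well co-treated with 5-fluorouridine and compound, 16 hr in 5% CO2 at 37 °C; ONE-Glo luminescence read after 30 min.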
SMN2 splice up: increases expression of the SMN2 splice variant. HEK293 SMN2-luciferase splicing reporter, luminescence, 30-36 h. Potency, µM (highest dose often 46.1 µM), inactives show at the highest dose activity change, positive = activation, hits mostly activators. 210,000 tested, 2.8% active. AID 1458; note: % of control where 0% means no effect; nearly all actives have a fitted effect of over 55% in size
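HEK293 cells carry an SMN2 minigene-luciferase reporter in which exon 7 inclusion puts luciferase in frame. Cells were seeded at 2000 cells/well, attached for 10-12 hours, then exposed to compounds for 30-36 hours at 37C before ONE-Glo luminescence.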
Rab9 promoter act: activates the Rab9 promoter. 320,000 tested, 2.8% active. Potency, µM (top dose mostly 9.22 µM), for the others: top-dose activation, negative = inhibition, actives largely listed as activators. Huh7 Rab9 promoter-luciferase reporter, luminescence, 24 h; note: % of control where 0% means no effect; nearly all actives have a fitted effect of over 60% in size
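Stable Rab9-luc Huh7, 1500 cells/well, 2 h settle; cmpd in DMSO, 24 h, 37 °C/5% CO2; luciferase reagent 10 min RT; luminescence.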
Numbers without * were called inactive; ? = inconclusive; / = no result given; [ ] = remark or other dose. Calls come from the whole dose curve; as a rule, active = well fitted curve in the direction sought with a large enough effect; inconclusive = small, poorly fitted or top-dose-only effect, or another doubt; inactive = no such curve, though single readings can be large; an effect the other way counts as inactive or inconclusive. Potency is the fitted concentration of half-maximal effect.

SMILES	ELG1 genotoxic	NPC1 promoter act	FLuc counter	ELG1 DNA repair	SMN2 splice up	Rab9 promoter act
CCn1nc(C)cc1C(=O)Sc1ccc(C)cc1	0%	-1%	17µM*	0%	/	-4%
Cc1ccc(C(=O)Cn2nnc3ccccc32)cc1C	?	1.4µM*	4.8µM*	?	?	0.79µM*
COc1ccc(OC)c(-c2csc(NC(=O)C3COc4ccccc4O3)n2)c1 (configuration not stated)	3%	-1%	-15%	?	-16%	2%
Cc1cnc(NC(=O)c2c(-c3ccccc3)noc2C)s1	-4%	-1%	4%	?	/	-9%
CCc1cccc(CC)c1NC(=O)CCS(=O)(=O)c1ccc2c(c1)CCN2C(C)=O	/	/	-3%	/	1%	/
O=C(/C=C/c1ccoc1)c1ccccc1O	?	-3%	9.5µM*	?	-7%	-3%
CN(C)c1cccc(C(=O)N/N=C/c2ccsc2)c1	?	3.2µM*	3µM*	?	11µM*	3.5µM*
Cc1nc2ccccc2n1CC(=O)NCc1ccccc1	?	-9%	-3%	-14%	/	-24%
CCCCn1c(CCCNC(=O)c2ccco2)nc2ccccc21	-12%	1%	3%	-6%	/	0%
CCOC(=O)c1c(C)[nH]c(CCC(=O)NC(C)c2ccccc2)c1C (configuration not stated)	/	/	-2%	/	/	/
Cc1occc1C(=O)Nc1sc2c(c1C(N)=O)CCCCC2	10µM*	?	2.7µM*	?	?	?
O=C1NC(=O)c2cc(Br)cc3cccc1c23	1%	-4%	4%	0%	9%	3%
COC(=O)c1ccccc1NC(=O)c1ccc2c(c1)CC(C)O2 (configuration not stated)	5%	28%	17µM*	?	/	2.2µM*
N#CC1=C(N)NC(SCC(=O)c2ccc(Br)cc2)=C(C#N)C12CCCCC2	-10%	-2%	0%	?	-28%	-13%
O=C(c1cn(Cc2ccccc2)nc1-c1ccc(Cl)cc1)N1CCN(c2ccccn2)CC1	-9%	3%	2%	?	/	-2%
Clc1ccc(-c2ccc(CNCc3ccccn3)o2)cc1	4%	?	15µM*	?	/	24%
O=[N+]([O-])c1ccc(/C=N/n2c(C3CCCCC3)n[nH]c2=S)cc1	2%	1%	2%	29%	26%	-1%
O=C(/C=C/c1ccco1)Nc1ccccc1N1CCCCC1	-11%	-2%	1%	-23%	-7%	-1%
COc1ccc2[nH]c(C(=O)NCc3ccccc3)cc2c1	-8%	-3%	-19%	?	/	1%
COc1ccc(C(CNc2ccc(C(F)(F)F)cn2)N(C)C)cc1OC (configuration not stated)	1%	-3%	2%	1%	/	2%
CCC(CO)Oc1cc(NCc2ccccc2C(F)(F)F)c2ncn(C(C)C)c2c1 (configuration not stated)	-6%	/	/	23µM*	/	/
COc1ccc(-n2c(C)c(C)c3c(NCCCO)ncnc32)cc1	14%	?	?	?	/	?
Cc1cccc(C(=O)Nc2nnc(SCC(=O)NC3CC3)s2)c1	?	?	19µM*	?	/	?
O=C(N/C(=C\c1ccc(Br)cc1)C(=O)N1CCCC1)c1ccccc1F	1%	-6%	-1%	16%	/	-3%
O=C1Nc2cc(C(=O)N3CCN(c4ccccn4)CC3)ccc2S/C1=C\c1ccccc1	-3%	0%	-24%	18µM*	/	-4%
SMILES	ELG1 genotoxic	NPC1 promoter act	FLuc counter	ELG1 DNA repair	SMN2 splice up	Rab9 promoter act
O=c1c(/C=N/OCc2ccc(Cl)cc2Cl)c[nH]n1-c1cccc(Cl)n1	-5%	2%	11µM*	?	-15%	7%
O=C(CNc1ccccc1)c1ccc([N+](=O)[O-])cc1	1%	7%	0%	?	13%	-3%
Cc1cc(NC(=O)c2cc(-c3ccccc3)on2)n(-c2ccccc2)n1	0%	-2%	1%	2%	?	-1%
COc1ccc(CCNC(=O)C(C)n2nc(C)n3c(cc4occc43)c2=O)cc1OC (configuration not stated)	2%	3%	3%	14%	/	0%
CSC1=NNC(c2ccc(C(C)(C)C)cc2)=NN1	19%	?	12µM*	?	/	?
Cc1ccc(C)c(CSc2nnc3[nH]c(=O)cc(C)n23)c1	/	/	-1%	/	/	/
N#Cc1cc(-c2ccccc2)[nH]c1-c1nccc2ccccc12	-13%	-4%	?	9.2µM*	/	-5%
CC(=O)c1ccc(NC(=O)C2CCCN(S(=O)(=O)c3cn(C)cn3)C2)cc1 (configuration not stated)	/	/	-2%	/	/	/
COc1ccccc1NC(=O)Cn1c(=O)n(CCC(=O)NCC2CCCO2)c(=O)c2cc(OC)c(OC)cc21 (configuration not stated)	/	/	-5%	/	9%	/
CC(CNC(=O)CCc1nnc2ccc(N3CCC4(CC3)OCCO4)nn12)c1ccccc1 (configuration not stated)	1%	-5%	1%	-2%	/	-4%
O=c1c2c3c(sc2nc2sc(CN4CCOCC4)cn12)CCCC3	?	4.5µM*	-5%	?	?	?
O=C(CN(c1cccc(Br)c1)S(=O)(=O)c1ccccc1)N1CCc2ccccc2C1	/	/	-4%	/	-38%	/
O=S(=O)(Nc1cccc(-c2ccc(N3CCOCC3)nn2)c1)c1ccc(F)cc1F	/	/	7.6µM*	/	/	/
CC(=O)N1c2ccc(S(=O)(=O)NCCC(=O)NC3CCCC(C)C3C)cc2CC1C (configuration not stated)	-3%	-1%	-1%	9.2µM*	/	-1%
COc1ccc(-c2oc3ncn4nc(-c5ccccc5O)nc4c3c2-c2ccc(OC)cc2)cc1	/	/	-1%	/	1%	/
Clc1ccc(-c2nnc(NC3=NCCCCC3)o2)cc1	?	0.35µM*	0.43µM*	?	?	0.32µM*
Nc1ncnc2c1ncn2C[C@@H](O)C(=O)O	/	/	/	/	-26%[9.22 µM]	/
COc1ccccc1NC(=O)Cn1nnc2sc3c(c2c1=O)CC(C)(C)OC3	-1%	-2%	0%	21µM*	/	-1%
Nc1c(C(=O)O)sc2nc(-c3ccccc3)cc(-c3ccc(Cl)cc3)c12	-1%	2%	0%	?	/	-3%
